According to PubChem BioAssay:
Activity calls are given as the source filed them.

Tests used:
[1] = test system: Human papillomavirus type 1a protein E7 (residues 44-93); experiment: small molecules binding HPV E7 44-93 – biochemical, small-molecule microarray, residues 44-93, 635 nm fluorescence, primary screen (AID 1108); details: fluorescence 635 nm, higher = more signal;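 note: E7 fragment applied at 1 µg/mL in TBST for 1 h at 4 C; score combines spot fluorescence with its signal to noise ratio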
[2] = hepatitis C replication reporter changes, two-sided – Huh7 cells, luciferase reporter, HCV replication inhibitor project, primary screen (AID 1109); details: Huh7 HCV replicon luciferase reporter, 48 h; higher = more signal;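 note: huh7 hepatoma cells harbouring a luciferase neomycin HCV replicon reporter; luciferase luminescence as measure of HCV replicon replication; test concentration not given here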
[3] = molecular target: Left-right determination factor 2 (Homo sapiens) (UniProt O00292); experiment: small molecules binding LEFTY2 protein – biochemical, small-molecule microarray, 635 nm fluorescence scan, primary screen (AID 1110); details: higher = more signal
[4] = molecular target: Calmodulin-1 (Homo sapiens) (UniProt P0DP23); experiment: small molecules binding calmodulin-1 with EGTA – biochemical, small-molecule microarray, Cy5-labelled CALM1, profiling panel (AID 1111); details: Cy5-CALM1 binding fluorescence, higher = more signal;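 note: labelled calmodulin applied in Tris saline Tween buffer holding calcium plus EGTA and DTT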
[5] = molecular target: Calmodulin-1 (Homo sapiens) (UniProt P0DP23); experiment: small molecules binding Ca-loaded calmodulin-1 – biochemical, small-molecule microarray, Cy5-labelled CALM1, plus calcium, artefact control for SMM control-protein annotation, profiling panel (AID 1112); details: Cy5-CALM1 binding fluorescence, higher = more signal;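 note: score merges spot fluorescence with signal to noise from triplicate slides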
[6] = probe aWnt5a binding to arrayed compounds – biochemical, biotinylated probe, 635/667 nm fluorescence, primary screen (AID 1113); details: small-molecule microarray, higher = more signal;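 note: score merges 667 nm fluorescence intensity with signal-to-noise per printed feature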
[7] = probe aShh binding to arrayed compounds – biochemical, biotinylated probe, 635/667 nm fluorescence, primary screen (AID 1114); details: small-molecule microarray, higher = more signal;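 note: probe is biotin-labelled aShh protein from a stem cell growth factor screen; measures binding of labelled protein to compounds printed on the slide; score merges feature fluorescence at 667 nm with signal-to-noise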
[8] = probe aNog binding to arrayed compounds – biochemical, biotinylated probe, 635/667 nm fluorescence, primary screen (AID 1115); details: small-molecule microarray, higher = more signal;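 note: probe is biotinylated aNog protein used at 0.15 µg/mL for 1 h at 4 C; z-score combines 667 nm fluorescence of each spot with its signal to noise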
[9] = molecular target: Torsin-1A-interacting protein 1 (Homo sapiens) (UniProt Q5JTV8); experiment: compound microarray binding of lysate hLAP1 – cell lysate, small-molecule microarray, COS7 lysate, 635/667 nm fluorescence, primary screen (AID 1116); details: 635 nm fluorescence, higher = more signal
[10] = molecular target: Alpha-bungarotoxin (Bungarus multicinctus) (UniProt P60615); experiment: compounds binding labelled alpha-BTX control protein – biochemical, small-molecule microarray, Alexa647 label, 635/667 nm fluorescence, artefact control for SMM control protein annotation, profiling panel (AID 1117); details: alpha-BTX-A647 binding fluorescence, higher = more signal
Albumin (Bos taurus) = Albumin (Bos taurus) (UniProt P02769); experiment: compounds binding labelled BSA control protein – biochemical, small-molecule microarray, Alexa647 label, 635/667 nm fluorescence, artefact control for SMM control protein annotation, profiling panel (AID 1118); details: BSA-A647 binding, fluorescence 635 nm, higher = more signal;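 note: score merges 667 nm emission intensity and signal-to-noise per printed compound spot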
[11] = probe aXIP binding to arrayed compounds – biochemical, NeuroSMM set, 635/667 nm fluorescence, primary screen (AID 1119); details: small-molecule microarray, higher = more signal, called active from +8 up or from −8 down;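 note: probe is the protein aXip251-270 applied at 1 µg/mL to compound-printed slides; binding of probe to printed compounds measured as 667 nm fluorescence plus signal to noise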
[12] = probe aNOTCH3 binding on compound microarray – biochemical, small-molecule microarray, 635/667 nm fluorescence, primary screen (AID 1120); details: higher = more signal;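 note: probe is a biotin-tagged antibody raised against NOTCH3 rather than NOTCH3 protein; score merges spot fluorescence near 667 nm with spot signal to noise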
[13] = probe aNOTCH2 binding on compound microarray – biochemical, small-molecule microarray, 635/667 nm fluorescence, primary screen (AID 1121); details: higher = more signal;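 note: score merges feature fluorescence read at 667 nm with its signal to noise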
[14] = molecular target: Carbonic anhydrase 2 (Homo sapiens) (UniProt P00918); experiment: compounds binding carbonic anhydrase 2 – biochemical, small-molecule microarray, Alexa647-labelled CAII, profiling panel (AID 1122); details: CAII-A647 binding fluorescence, higher = more signal
[15] = COS7 lysate on small-molecule microarray, probe aHis, 635 nm (AID 1123); details: COS7 cell lysate, fluorescence, higher = more signal;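 note: z-score combines 667nm fluorescence intensity with signal-to-noise per printed compound spot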
[16] = probe aLAP1 signal on lysate-treated microarray – cell lysate, small-molecule microarray, COS7 lysate, primary screen (AID 1124); details: probe aLAP1, fluorescence, higher = more signal;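 note: lysate comes from COS7 cells expressing LAP1 and is applied at 0.3 µg/mL; score merges spot fluorescence near 667 nm with signal-to-noise over triplicate slides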
Sam68 (KHDRBS1) = experiment: compounds binding KHDRBS1 protein – biochemical, small-molecule microarray, 635 nm fluorescence, primary screen (AID 1125); details: higher = more signal;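 note: score merges 667 nm channel intensity with signal to noise over triplicate slides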
[17] = test system: Chordin-like protein 2 (CHRDL2); experiment: compounds binding chordin-like 2 – biochemical, small-molecule microarray, 635 nm fluorescence, primary screen (AID 1126); details: fluorescence 635 nm, higher = more signal;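 note: printed compound slides probed with Chrdl2 protein at 4 µg/mL for 1 h at 4 C; score merges 667 nm emission intensity with signal to noise over three replicate slides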
[18] = molecular target: Concanavalin-A (Canavalia ensiformis) (UniProt P02866); experiment: compounds binding concanavalin A lectin – biochemical, small-molecule microarray, Alexa647 label, 635 nm, artefact control for SMM control protein annotation, primary screen (AID 1127); details: ConA-A647 binding fluorescence, higher = more signal;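 note: z combines 667 nm emission intensity with signal-to-noise across three replicate slides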
Chain of Concanavalin-A (Canavalia ensiformis) (P02866 whole entry, looked up): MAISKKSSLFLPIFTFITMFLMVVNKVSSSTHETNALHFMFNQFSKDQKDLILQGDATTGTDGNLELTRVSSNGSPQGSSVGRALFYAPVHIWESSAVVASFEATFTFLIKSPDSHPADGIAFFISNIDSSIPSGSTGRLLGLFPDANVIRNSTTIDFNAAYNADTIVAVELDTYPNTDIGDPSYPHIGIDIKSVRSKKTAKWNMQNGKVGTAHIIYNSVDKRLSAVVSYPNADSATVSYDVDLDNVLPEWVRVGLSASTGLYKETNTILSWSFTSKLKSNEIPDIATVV

Chain of Torsin-1A-interacting protein 1 (Homo sapiens) (Q5JTV8 whole entry, looked up): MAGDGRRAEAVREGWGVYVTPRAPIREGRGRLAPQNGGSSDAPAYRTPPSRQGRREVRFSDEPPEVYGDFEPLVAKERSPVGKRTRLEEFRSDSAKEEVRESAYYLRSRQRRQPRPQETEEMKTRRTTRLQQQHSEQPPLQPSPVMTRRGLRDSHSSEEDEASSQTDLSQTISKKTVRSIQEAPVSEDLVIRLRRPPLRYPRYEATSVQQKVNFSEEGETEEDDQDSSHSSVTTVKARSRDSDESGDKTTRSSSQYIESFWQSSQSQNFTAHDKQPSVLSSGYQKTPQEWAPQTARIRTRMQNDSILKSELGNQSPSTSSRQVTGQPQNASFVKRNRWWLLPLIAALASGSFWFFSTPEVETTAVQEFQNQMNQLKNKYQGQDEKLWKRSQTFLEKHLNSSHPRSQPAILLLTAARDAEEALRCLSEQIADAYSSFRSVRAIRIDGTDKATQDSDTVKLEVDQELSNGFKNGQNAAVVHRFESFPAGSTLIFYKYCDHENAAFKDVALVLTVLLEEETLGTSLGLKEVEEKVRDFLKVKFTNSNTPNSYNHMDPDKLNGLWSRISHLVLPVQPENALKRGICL
Chain of Left-right determination factor 2 (Homo sapiens) (O00292 whole entry, looked up): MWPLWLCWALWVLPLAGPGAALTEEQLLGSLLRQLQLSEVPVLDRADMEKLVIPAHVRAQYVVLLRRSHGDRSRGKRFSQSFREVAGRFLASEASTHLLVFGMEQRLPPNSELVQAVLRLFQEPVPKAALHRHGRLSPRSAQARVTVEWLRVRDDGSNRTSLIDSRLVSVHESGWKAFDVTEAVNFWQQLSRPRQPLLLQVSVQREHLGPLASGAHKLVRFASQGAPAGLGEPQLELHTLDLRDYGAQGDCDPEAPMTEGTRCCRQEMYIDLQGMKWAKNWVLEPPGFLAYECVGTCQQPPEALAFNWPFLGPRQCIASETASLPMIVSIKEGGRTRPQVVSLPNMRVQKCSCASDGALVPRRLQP
Chain of Albumin (Bos taurus) (P02769 whole entry, looked up): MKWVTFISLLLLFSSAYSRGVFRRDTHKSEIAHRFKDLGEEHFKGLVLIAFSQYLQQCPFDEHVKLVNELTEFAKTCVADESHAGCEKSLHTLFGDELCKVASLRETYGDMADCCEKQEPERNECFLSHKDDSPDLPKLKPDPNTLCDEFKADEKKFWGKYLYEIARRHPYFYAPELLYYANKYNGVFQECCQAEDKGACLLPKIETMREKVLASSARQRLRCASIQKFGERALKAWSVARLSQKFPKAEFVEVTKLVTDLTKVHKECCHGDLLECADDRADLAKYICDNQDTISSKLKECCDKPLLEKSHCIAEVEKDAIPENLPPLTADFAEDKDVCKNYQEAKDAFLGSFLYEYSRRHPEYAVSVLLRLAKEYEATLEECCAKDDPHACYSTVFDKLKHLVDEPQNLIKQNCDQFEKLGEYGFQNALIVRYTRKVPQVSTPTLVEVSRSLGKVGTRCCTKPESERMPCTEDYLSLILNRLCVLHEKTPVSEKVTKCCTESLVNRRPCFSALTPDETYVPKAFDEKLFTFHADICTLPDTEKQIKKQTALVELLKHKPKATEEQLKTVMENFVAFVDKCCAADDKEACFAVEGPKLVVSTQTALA
Chain of Alpha-bungarotoxin (Bungarus multicinctus) (P60615 whole entry, looked up): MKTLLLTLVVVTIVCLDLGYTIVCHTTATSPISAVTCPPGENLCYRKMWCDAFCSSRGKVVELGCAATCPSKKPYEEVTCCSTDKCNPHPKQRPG

SMILES	composite z-score [1]	z-score [2]	composite z-score [3]	composite z-score [4]	composite z-score [5]	composite z-score [6]	composite z-score [7]	composite z-score [8]	composite z-score [9]	composite z-score [10]	composite z-score (Albumin (Bos taurus))	composite Z-score [11]	composite z-score [12]	composite z-score [13]	composite z-score [14]	composite z-score [15]	composite z-score [16]	composite z-score (Sam68 (KHDRBS1))	composite z-score [17]	composite z-score [18]
C=CCC(OC(C)=O)[C@@H]1[C@@H](N(Cc2ccc(-c3cccc(C(F)(F)F)c3)o2)C(=O)Cc2ccc(OC)cc2)c2cc(OCCCO)ccc2N1C(=O)c1ccc(-c2ccccc2)cc1 (stereo not given in full)	-0.433	0.278	-0.164	-0.364	-0.341	0.0079	-0.0793	-0.577	-0.205	1.13	0.0925	-0.4 (inactive)	0.0711	0.0178	0.251	0.206	-0.155	0.272	0.121	-0.94
CCCCCCCCCCC(O)C1C=CC2C(=O)N(c3ccccc3)C(=O)C2N1Nc1ccc(C#N)cc1 (stereo not given)	1.38	-1.57	-0.157	2.48	1.19	0.203	-0.164	-0.889	1.47	1.19	0.957	0.338 (inactive)	0.286	0.0169	0.562	1.53	0.906	1.34	-0.842	1.12
COCC(=C=CC[C@H](O)c1ccc(CO)o1)CCO	0.76	-0.793	0.173	-0.0876	-0.249	0.0108	-0.0119	0.502	-0.0673	0.818	0.0697	0.701 (inactive)	0.0066	-0.14	0.748	1.27	-0.0497	0.601	0.0549	0.494
COc1cccc(C)c1NC(=O)O[C@H]1[C@H](OC(=O)Nc2ccccc2-c2ccccc2)[C@H](OC(=O)Nc2ccccc2-c2ccccc2)[C@@H](OC)O[C@@H]1CO	1.41	-2.36	0.679	1.72	0.11	0.0304	-0.0192	-0.518	1.26	0.688	0.816	0.497 (inactive)	0.233	0.0149	0.434	0.947	0.429	1.29	0.494	1.15
CN1C2C=C(CCCO)C(C3C(=O)N(C(N)=O)C(=O)C32)C1C1CC1 (stereo not given)	-0.071	-0.225	-0.645	-0.495	-0.458	-0.0462	0.0062	-0.102	0.474	0.0218	-0.0873	-1.14 (inactive)	-0.272	-0.14	0.234	0.043	-0.182	0.0346	-0.0334	0.31
Oc1ccc2cc[n+](Cc3cc4c(cc3Br)OCO4)cc2c1	-1.22	1.65	-0.929	-0.489	0.446	-0.1	-0.0769	-0.0546	-0.346	-0.791	-1.19	-0.399 (inactive)	-0.333	-0.108	0.908	-0.129	-0.127	-0.538	-0.496	-0.985
